# Results: PubChem BioAssay AID1159580 (chemical genetic matrix, 2015)
# The whole screen tested about 5,500 compounds, of which about 2,000 (36%) were called active. Roughly 18% stayed inconclusive and do not appear here. This is one part of the list. Unmarked numbers belong to inactive results. No stated cut-off is given here; in the data, active means normalized growth mostly below about 0.91 (no sharp cut-off); inconclusive means no clear call, values can overlap the other calls; inactive means mostly above about 0.92.
# Assay: chemical genetic growth profiling, strain panel (AID 1159580);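 further: tested at 20 µM; growth read once vehicle control cultures reached saturation at 30 °C; 1 = growth at the plate median or of vehicle wells; lower values mean less growth of the strain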
# Settings: S. cerevisiae deletion strains, growth OD
compound,measurement,setting,value
CSC(=NS(=O)(=O)c1ccccc1)SC,normalized growth,"locus YAL013W, strain DEP1, active compounds read low",0.985
same,normalized growth,"locus YBR229C, strain ROT2, active compounds read low",0.979
same,normalized growth,"locus YDL101C, strain DUN1, active compounds read low",0.98
same,normalized growth,"locus YDL134C, strain PPH21, active compounds read low",1.01
same,normalized growth,"locus YDR150W, strain NUM1, active compounds read low",0.938
same,normalized growth,"locus YEL061C, strain CIN8, active compounds read low",1.03
same,normalized growth,"locus YGR078C, strain PAC10, active compounds read low",0.985
same,normalized growth,"locus YHR030C, strain SLT2, active compounds read low",0.83
same,normalized growth,"locus YHR087W, strain rtc3, active compounds read low",1.02
same,normalized growth,"locus YJL187C, strain SWE1, active compounds read low",1
same,normalized growth,"locus YJR043C, strain POL32, active compounds read low",0.96
same,normalized growth,"locus YJR075W, strain HOC1, active compounds read low",0.977
same,normalized growth,"locus YKL190W, strain CNB1, active compounds read low",1
same,normalized growth,"locus YLR039C, strain RIC1, active compounds read low",0.595 (active)
same,normalized growth,"locus YLR058C, strain SHM2 (second series), active compounds read low",0.987
same,normalized growth,"locus YLR085C, strain ARP6, active compounds read low",0.901
same,normalized growth,"locus YLR262C, strain YPT6, active compounds read low",0.513 (active)
same,normalized growth,"locus YML094W, strain GIM5, active compounds read low",0.921
same,normalized growth,"locus YMR219W, strain ESC1, active compounds read low",0.995
same,normalized growth,"locus YMR263W, strain SAP30, active compounds read low",0.974
same,normalized growth,"locus YNL153C, strain GIM3, active compounds read low",1
same,normalized growth,"locus YNL298W, strain CLA4 (second series), active compounds read low",1.02
same,normalized growth,"locus YNL322C, strain KRE1, active compounds read low",0.971
same,normalized growth,"locus YNR030W, strain Alg12, active compounds read low",0.989
same,normalized growth,"locus YPL055C, strain LGE1, active compounds read low",0.978
same,normalized growth,"locus YPL241C, strain CIN2, active compounds read low",0.945
same,normalized growth,"locus YPR135W, strain CTF4, active compounds read low",0.941
